# Source: PubChem BioAssay
# tim23-1 inh = inhibits growth of tim23-1 mutant yeast; S. cerevisiae tim23-1 growth, BacTiter-Glo luminescence, 24 h; 1.3% of 330,000 active; AID 463212; inhibition, % at 20 µM;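 active means growth inhibition of the mutant yeast at or above 50%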;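 further: temperature-sensitive mutant grown at 25 °C; plate controls were DMSO-treated mutant yeast for no effect and medium wells lacking yeast for full effect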
# TIM10 inh = growth inhibitors of TIM10 yeast strain | inhibition, % at 10 µM | S. cerevisiae TIM10 strain growth, BacTiter-Glo luminescence, 24 h | AID 463195 | 1.4% of 330,000 active;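 active means inhibition of 40% or more at the single tested concentration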;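 further: wild-type TIM10 isogenic control strain grown at permissive 25 °C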
# tim10-1 inh = growth inhibitors of tim10-1 mutant yeast | inhibition, % at 20 µM | S. cerevisiae tim10-1 ts strain growth, BacTiter-Glo, 24 h | 2.2% of 330,000 active;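 active means inhibition of at least 40%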;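 further: mutant grown at 25 °C; 0% = DMSO wells with yeast and 100% = wells holding no yeast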
# NALP1 inh = blocks the NALP1 inflammasome reconstituted in yeast; S. cerevisiae NALP1/ASC/caspase-1 growth, X-gal OD620, 72 h; inhibition, % at 10 µM; 0.61% of 280,000 active; AID 2071; in the data active means inhibition mostly above about 24%, no sharp cut-off; inactive means mostly below about 32%
# NLRP3 yeast inh = NALP3 inhibition in yeast | Yeast reconstituted NLRP3/ASC/caspase-1, beta-gal luminescence, 24 h | inhibition, % at 10 µM | 0.39% of 330,000 active | AID 2825;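 active means inhibition of 50% or more; inactive means inhibition below 50%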;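 further: plate controls were induced DMSO wells for no effect and uninduced yeast grown without galactose for full effect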
# tim10-1 confirm = confirmation of tim10-1 mutant yeast growth inhibitors. shares compounds with tim10-1 inh. S. cerevisiae tim10-1 ts strain growth, BacTiter-Glo, 24 h. inhibition, % at 20 µM. 56% of 7,400 active;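 active means inhibition of yeast growth at or above a set limit in either of two repeat tests at 20 µM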;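 further: tim10-1 mutant grown at permissive 25 °C to find synthetic lethal compounds; 0% = DMSO yeast wells and 100% = medium wells without yeast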
# Active calls of the source: *; · = no result given. Compounds with a hit are over-represented: about 4% of the library has one in this group of screens.
SMILES,tim23-1 inh,TIM10 inh,tim10-1 inh,NALP1 inh,NLRP3 yeast inh,tim10-1 confirm
COc1cccc(C2/C(=C(\O)c3ccc4c(c3)OCCO4)C(=O)C(=O)N2CCCN2CCOCC2)c1OC (stereo not given),-10.2,-19.7,-4.4,10.3,4.3,·
O=C(Cn1c(O)c(/C=C2\C=Nc3ccccc32)sc1=O)N1CCOCC1,27.0,1.1,-6.0,12.1,13.9,·
COc1ccc(NC(=O)C2CCCN(c3ncnc4onc(-c5ccc(F)cc5)c34)C2)cc1 (stereo not given),31.6,4.5,42.2*,13.6,2.4,-7.1
CO/N=C/c1ccc(Oc2ccc([N+](=O)[O-])cc2[N+](=O)[O-])c(OC)c1,41.2,7.4,43.7*,9.9,22.8,33.6*
COc1ccc(OC)c(S(=O)(=O)NCC(c2ccco2)S(=O)(=O)c2ccccc2)c1 (stereo not given),11.0,3.4,43.4*,·,-11.8,37.7*
O=C(COC(=O)/C=C/c1ccccc1Cl)NCCc1ccc(Cl)cc1Cl,11.1,15.8,11.2,8.4,-2.5,·
COCCn1c(SCC(=O)Nc2nc(C)c(Cl)cc2Cl)nc2ccccc21,7.4,10.3,42.3*,14.2,20.2,12.9
CC1CCCC(C)N1C(=O)COC(=O)/C=C/c1ccc(Br)o1 (stereo not given),28.5,10.8,13.8,·,0.0,·
CSc1ccccc1NC(=O)C1CC(c2c(F)cccc2Cl)=NO1 (stereo not given),46.9,32.9,46.5*,·,33.1,55.7*
O=C(CCN1CCc2ccccc2CC1)c1ccc2c(c1)OCCO2,13.8,24.3,78.7*,-13.2,-7.6,22.2
C=CC[n+]1c(-c2ccc(C)cc2)csc1Nc1c(C)n(C)n(-c2ccccc2)c1=O,38.8,29.9,40.6*,-3.4,16.9,24.2
CC(C)c1ccc(N2C(=O)CC(Sc3ncccn3)C2=O)cc1 (stereo not given),6.6,-3.2,11.9,10.1,24.5,·
CC1CCCN(C(=S)SCC(=O)c2cc(Br)cc(Br)c2O)C1 (stereo not given),41.6,38.0,50.4*,-7.0,-4.6,46.5*
CC(C)CC(=O)NC(=S)Nc1ccccc1C(F)(F)F,47.0,25.3,41.5*,17.6,18.6,27.7
COc1ccc(OC)c(/C=C/C(=O)N2C(=O)c3cccc(N)c3C2=O)c1,45.5,39.2,42.3*,10.2,7.3,31.5*
NS(=O)(=O)c1ccc(CNC(=O)c2ccc3c(c2)OCO3)cc1,-14.2,-3.8,-13.1,·,-4.1,·
CCN(C(=O)COC(=O)C1CC1C)c1c(N)n(Cc2ccccc2)c(=O)[nH]c1=O (stereo not given),2.1,-15.4,-11.8,·,-2.5,·
Cc1c(Cl)cccc1NC(=S)N1CCc2ccccc2C1,29.6,38.2,51.2*,7.5,-6.6,25.3
Cc1cc(C)nc(NC(=S)Nc2cccc(F)c2)c1,25.5,-6.5,40.5*,13.0,21.2,-36.5
CC1Cc2c([nH]c3ccccc23)C2c3ccccc3CN12 (stereo not given),22.4,0.2,30.7,20.1,-2.7,·
CC1Cc2ccccc2N1C(=O)CN1CCN(S(=O)(=O)c2cccs2)CC1 (stereo not given),35.7,11.3,47.9*,·,10.9,21.1
COc1ccc(CN(Cc2ccccn2)S(=O)(=O)c2ccc(-n3cnnn3)cc2)cc1,3.2,7.4,40.1*,1.4,-10.4,8.6
O=C(NC1CCCCCC1)c1cc(S(=O)(=O)N2CCCCC2)ccc1N1CCOCC1,8.3,20.1,22.6,3.6,15.8,·
Oc1c(C=Nc2ccc(Cl)cn2)sc2ccccc12,-2.9,0.4,6.1,0.2,20.8,·
COc1ccc(C2CC(=O)C(C=NCCCO)=C(O)C2)cc1 (stereo not given),10.7,4.4,4.6,4.9,3.0,·
SMILES,tim23-1 inh,TIM10 inh,tim10-1 inh,NALP1 inh,NLRP3 yeast inh,tim10-1 confirm
Cc1nn(-c2ccc(Cl)cc2Cl)c(=O)c2ccccc12,8.0,-2.5,19.6,-5.7,37.3,·
NC(=O)CC(NC(=O)c1ccccc1)c1ccc(N2CCN(c3ccccc3)CC2)c([N+](=O)[O-])c1 (stereo not given),-10.7,-2.2,-12.8,0.5,5.1,·
COc1cc(OC)cc(C(=O)/C=C2\Sc3ccccc3N2C)c1,9.8,21.3,19.6,1.6,24.7,·
O=C(NCc1ccccc1)c1nc(S(=O)(=O)Cc2ccccc2)ncc1Cl,42.1,31.0,51.6*,4.5,6.5,9.3
CC1=CC(=O)C=C(C)C1=NOC(=O)/C=C\c1ccccc1,32.4,37.1,45.6*,-11.1,-16.5,32.1*
O=C(CSC(=S)N1CCOCC1)Nc1ccc(S(=O)(=O)Nc2ncccn2)cc1,-0.7,-2.3,-7.1,22.8,16.5,·
